PubChem BioAssay (Tox21)
Records with an inconclusive call do not appear. Activity calls are given as the source filed them. Unless noted, calls come from the whole dose curve; as a rule, active = well fitted curve in the direction sought with a large enough effect in the repeat runs; inconclusive = weak or mixed curves; inactive = no such curve, though single readings can be large; an effect the other way counts as inactive or inconclusive.

How the values were obtained:
[1] = A CellTox Green Cytotoxicity Assay to monitor cytotoxicity in HepG2 cells - 16 hour (AID 1224876); note: nearly all actives have a fitted effect of over 45% in size
Summary of the method: (§1)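 Continuous culture of HepG2 cells with a membrane-impermeant DNA dye; rising fluorescence marks dead cells. Compound exposure lasted up to 40 h at 37 C, with reads every 8 h from 0 h.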

[2] = qHTS RealTime-Glo MT Cell Viability Assay in HepG2 cells - 32 hour (AID 1224877); note: nearly all actives have a fitted effect of over 55% in size
Summary of the method: (§2)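 Tox21 10K library screened in qHTS format on HepG2 cells carrying RealTime-Glo reagents. Compounds were added after a 5 h preincubation, and the luminescent signal from continuous culture was measured repeatedly during 40 h treatment.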

[3] = A CellTox Green Cytotoxicity Assay to monitor cytotoxicity in HepG2 cells - 24 hour (AID 1224878); note: nearly all actives have a fitted effect of over 45% in size
Summary of the method: as §1

[4] = A CellTox Green Cytotoxicity Assay to monitor cytotoxicity in HepG2 cells - 40 hour (AID 1224879); note: nearly all actives have a fitted effect of over 40% in size
Summary of the method: as §1

[5] = qHTS RealTime-Glo MT Cell Viability Assay in HEK293 cells - 0 hour (AID 1224880); note: top concentration of the series differs between compounds; nearly all actives have a fitted effect of over 45% in size
Summary of the method: (§3)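 qHTS format; HEK293 cells with NanoLuc/prosubstrate reagent, 37 C/5% CO2 for 5 h pre-dosing; compounds 23 nL in DMSO; luminescence at each time point reflects viable cells.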

[6] = A CellTox Green Cytotoxicity Assay to monitor cytotoxicity in HepG2 cells - 0 hour (AID 1224882); note: nearly all actives have a fitted effect of over 35% in size
Summary of the method: as §1

[7] = A CellTox Green Cytotoxicity Assay to monitor cytotoxicity in HepG2 cells - 32 hour (AID 1224883); note: nearly all actives have a fitted effect of over 50% in size
Summary of the method: as §1

[8] = A CellTox Green Cytotoxicity Assay to monitor cytotoxicity in HEK293 cells - 8 hour (AID 1224884); note: nearly all actives have a fitted effect of over 35% in size
Summary of the method: (§4)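 Each value comes from one timepoint of a single continuous run in which HEK293 cells with CellTox Green were exposed to compound for up to 40 h at 37 C, dye fluorescence rising with cell death.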

[9] = qHTS RealTime-Glo MT Cell Viability Assay in HepG2 cells - 16 hour (AID 1224885); note: nearly all actives have a fitted effect of over 50% in size
Summary of the method: as §2

[10] = qHTS RealTime-Glo MT Cell Viability Assay in HEK293 cells - 24 hour (AID 1224886); note: top concentration of the series differs between compounds; nearly all actives have a fitted effect of over 50% in size
Summary of the method: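 Luminescence generated by NanoLuc from substrate produced by living HEK293 cells served as the viability signal. Each value reflects the reading at its stated time point during continuous 40 h compound exposure at 37 C.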

[11] = A CellTox Green Cytotoxicity Assay to monitor cytotoxicity in HEK293 cells - 16 hour (AID 1224888); note: nearly all actives have a fitted effect of over 35% in size
Summary of the method: as §4

[12] = qHTS RealTime-Glo MT Cell Viability Assay in HepG2 cells - 0 hour (AID 1224889); note: nearly all actives have a fitted effect of over 50% in size
Summary of the method: as §2

[13] = A CellTox Green Cytotoxicity Assay to monitor cytotoxicity in HepG2 cells - 8 hour (AID 1224890); note: nearly all actives have a fitted effect of over 45% in size
Summary of the method: as §1

[14] = qHTS assay to identify small molecule antagonists of the estrogen receptor alpha (ER-alpha) signaling pathway using the BG1 cell line in the presence of 0.1 nM 17-beta-estradiol - cell viability counter screen (AID 1259241); note: nearly all actives have a fitted effect of over 40% in size
Summary of the method: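 The cell line endogenously expresses full-length ER-alpha and carries four EREs driving luciferase. Cells are cultured 5 days hormone-free, treated 22 hr with compounds and 0.1 nM estradiol, then viability is read by fluorescence.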

[15] = qHTS assay to identify small molecule antagonists of the androgen receptor (AR) signaling pathway using the MDA cell line in the presence of 0.5 nM R1881 - cell viability counter screen (AID 1259242); note: nearly all actives have a fitted effect of over 45% in size
Summary of the method: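 Fluorescence from CellTiter-Fluor, which reports protease activity of live cells, was read 30 min after reagent addition to MDA-kb2 cells that had been incubated 16 hr with compound and 0.5 nM R1881.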

[16] = biological target: Estrogen receptor (Homo sapiens) (UniProt P03372); assay: qHTS assay to identify small molecule antagonists of the estrogen receptor alpha (ER-alpha) signaling pathway using the BG1 cell line in the presence of 0.1 nM 17-beta-estradiol (AID 1259244); note: nearly all actives have a fitted effect of over 50% in size
Summary of the method: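 Quantitative high-throughput screen in VM7Luc4E2 cells: compound plus 0.1 nM E2 (final), 22 h, 37C, 5% CO2; ONE-Glo added, 30 min room temperature, luminescence measured.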

[17] = qHTS RealTime-Glo MT Cell Viability Assay in HEK293 cells - 8 hour (AID 1224887)
Summary of the method: as §3

[18] = A CellTox Green Cytotoxicity Assay to monitor cytotoxicity in HEK293 cells - 32 hour (AID 1224881); note: nearly all actives have a fitted effect of over 40% in size
Summary of the method: as §4

[19] = biological target: Androgen receptor (Homo sapiens) (UniProt P10275); assay: qHTS assay to identify small molecule antagonists of the androgen receptor (AR) signaling pathway using the MDA cell line in the presence of 0.5 nM R1881 (AID 1259243); note: nearly all actives have a fitted effect of over 50% in size
Summary of the method: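 Inhibition of R1881 (0.5 nM final) induced reporter signal was measured in human MDA-kb2 cells; note the MMTV promoter also responds to GR. Exposure lasted 16 hr at 37C.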

[20] = qHTS assay to identify small molecule phospholipidosis (PLD) inducers (AID 1259344; active = well fitted curve in the direction sought with a large enough effect; an effect the other way counts as inactive or inconclusive)
Summary of the method: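 Quantitative HTS in HepG2: compound plus LipidTOX Red dye for 24 h, paraformaldehyde fixation with Hoechst 33342, widefield high-content imaging; amiodarone as positive and DMSO as negative control.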
% is set by controls: 0 for no effect and ±100 for the full control effect.

Estrogen receptor (Homo sapiens), sequence (P03372 whole entry, looked up): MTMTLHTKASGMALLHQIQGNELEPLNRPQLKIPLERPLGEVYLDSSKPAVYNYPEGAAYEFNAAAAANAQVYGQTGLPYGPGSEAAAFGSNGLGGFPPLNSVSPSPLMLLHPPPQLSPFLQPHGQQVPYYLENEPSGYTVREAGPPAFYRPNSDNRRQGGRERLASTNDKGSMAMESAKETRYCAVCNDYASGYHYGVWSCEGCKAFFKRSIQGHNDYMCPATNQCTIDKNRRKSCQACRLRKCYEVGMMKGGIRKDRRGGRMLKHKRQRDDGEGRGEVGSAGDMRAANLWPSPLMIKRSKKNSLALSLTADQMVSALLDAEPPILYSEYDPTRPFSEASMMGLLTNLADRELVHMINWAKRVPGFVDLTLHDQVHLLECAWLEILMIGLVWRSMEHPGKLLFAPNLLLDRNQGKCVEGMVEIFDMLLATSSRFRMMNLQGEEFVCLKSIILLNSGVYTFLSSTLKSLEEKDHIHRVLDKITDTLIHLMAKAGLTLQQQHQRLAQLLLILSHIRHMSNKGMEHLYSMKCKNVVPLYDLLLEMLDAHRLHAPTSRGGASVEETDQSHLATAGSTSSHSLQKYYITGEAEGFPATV
Androgen receptor (Homo sapiens), sequence (P10275 whole entry, looked up): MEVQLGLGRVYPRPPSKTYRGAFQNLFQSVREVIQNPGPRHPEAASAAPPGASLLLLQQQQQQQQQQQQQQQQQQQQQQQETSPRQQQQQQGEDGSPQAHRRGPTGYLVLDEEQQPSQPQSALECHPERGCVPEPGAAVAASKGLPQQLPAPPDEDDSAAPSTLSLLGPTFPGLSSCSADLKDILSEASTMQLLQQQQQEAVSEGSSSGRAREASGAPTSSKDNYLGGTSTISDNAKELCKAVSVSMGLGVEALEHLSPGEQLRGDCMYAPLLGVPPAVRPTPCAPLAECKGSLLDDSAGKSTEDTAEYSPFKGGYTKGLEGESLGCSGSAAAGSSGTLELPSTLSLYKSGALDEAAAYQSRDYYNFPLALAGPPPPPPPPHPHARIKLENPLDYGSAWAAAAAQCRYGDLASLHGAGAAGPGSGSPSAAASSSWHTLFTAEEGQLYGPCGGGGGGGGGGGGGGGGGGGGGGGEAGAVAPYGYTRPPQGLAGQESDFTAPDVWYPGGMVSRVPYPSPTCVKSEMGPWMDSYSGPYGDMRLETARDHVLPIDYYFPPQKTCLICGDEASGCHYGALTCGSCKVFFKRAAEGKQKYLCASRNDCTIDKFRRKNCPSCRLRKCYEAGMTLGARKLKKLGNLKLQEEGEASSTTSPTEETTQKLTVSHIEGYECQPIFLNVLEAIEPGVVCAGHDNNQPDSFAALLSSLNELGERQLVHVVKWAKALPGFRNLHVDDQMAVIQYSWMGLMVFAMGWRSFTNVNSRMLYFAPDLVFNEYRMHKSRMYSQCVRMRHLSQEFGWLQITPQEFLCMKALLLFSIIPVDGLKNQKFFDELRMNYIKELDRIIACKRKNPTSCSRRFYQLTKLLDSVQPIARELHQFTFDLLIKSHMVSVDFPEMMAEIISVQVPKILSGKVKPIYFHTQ

CC(C)CO
inactive: Potency [1] | outcome [2] | Potency [3] | Potency [4] | Potency [5] | Potency [6] | Potency [7] | Potency [8] | outcome [9] | Potency [10] | Potency [11] | Potency [12] | Potency [13] | outcome [14] | outcome [15] | outcome [16]

CC/C(C)=N\O[Si](C)(O/N=C(\C)CC)O/N=C(\C)CC
inactive: Potency [1] | outcome [2] | Potency [3] | Potency [4] | Potency [5] | Potency [6] | Potency [8] | outcome [9] | Potency [10] | Potency [17] | Potency [11] | Potency [12] | Potency [13] | outcome [14] | outcome [15] | outcome [16]

CC(C)C1OCCN1CCOC(=O)NCCCCCCNC(=O)OCCN1CCOC1C(C)C (centres undefined)
inactive: Potency [1] | outcome [2] | Potency [3] | Potency [5] | Potency [18] | Potency [6] | Potency [7] | Potency [8] | outcome [9] | Potency [10] | Potency [17] | Potency [11] | Potency [12] | Potency [13] | outcome [14] | outcome [15] | Potency [19] | outcome [16]

OCC1CCC(CO)CC1 (centres undefined)
inactive: Potency [1] | outcome [2] | Potency [3] | Potency [5] | Potency [18] | Potency [6] | Potency [7] | Potency [8] | outcome [9] | Potency [10] | Potency [17] | Potency [11] | Potency [13] | outcome [14] | outcome [15] | Potency [19] | outcome [16]

CCCCCCCCCCCCCBr
inactive: Potency [1] | outcome [2] | Potency [3] | Potency [4] | Potency [18] | Potency [6] | Potency [7] | Potency [8] | outcome [9] | Potency [11] | Potency [12] | Potency [13] | outcome [14] | outcome [15]

c1ccc2cnccc2c1
inactive: Potency [1] | outcome [2] | Potency [3] | Potency [5] | Potency [18] | Potency [6] | Potency [7] | Potency [8] | outcome [9] | Potency [10] | Potency [17] | Potency [11] | Potency [13] | outcome [14] | outcome [15] | outcome [16]

OC[C@H]1O[C@@H](O[C@@H]2[C@@H](CO)O[C@](O)(CO)[C@H]2O)[C@H](O)[C@@H](O)[C@H]1O
inactive: Potency [1] | outcome [2] | Potency [3] | Potency [4] | Potency [5] | Potency [7] | Potency [8] | outcome [9] | Potency [10] | Potency [17] | Potency [11] | Potency [13] | outcome [14] | outcome [15] | Potency [19] | outcome [16] | outcome [20]

CC1=C(O)C(=O)C(C)O1 (centres undefined)
inactive: Potency [1] | outcome [2] | Potency [3] | Potency [5] | Potency [18] | Potency [6] | Potency [7] | Potency [8] | outcome [9] | Potency [10] | Potency [17] | Potency [11] | Potency [13] | outcome [14] | outcome [15] | outcome [16]

[O]=[Mo](=[O])=[O]
inactive: cytotoxicity increase [1] -8.07% [at 15.8 µM] | activity change, negative = cytotoxic [2] 0.396% [at 15.8 µM] | cytotoxicity [3] -10.8% [at 15.8 µM] | cytotoxicity increase [4] -15% [at 15.8 µM] | cytotoxicity increase [18] -39.2% [at 15.8 µM] | cytotoxicity [6] -4.74% [at 15.8 µM] | cytotoxicity increase [7] -13.6% [at 15.8 µM] | cytotoxicity increase [8] -27.3% [at 15.8 µM] | activity change, negative = cytotoxic [9] 6.22% [at 15.8 µM] | activity change [11] -32.5% [at 15.8 µM, stronger effect = higher value] | activity change, negative = cytotoxicity [12] 1.95% [at 15.8 µM] | cytotoxicity increase [13] -8.17% [at 15.8 µM] | activity change, negative = cytotoxicity [14] 0.14% [at 19 µM] | viability change, negative = cytotoxic [15] 3.82% [at 19 µM] | activity change, negative = inhibition [16] 3.96% [at 19 µM]

CC1(C)Cc2cccc(N)c2O1
inactive: Potency [1] | outcome [2] | Potency [3] | Potency [4] | Potency [5] | Potency [7] | Potency [8] | outcome [9] | Potency [10] | Potency [17] | Potency [11] | Potency [13] | outcome [14] | outcome [15] | outcome [16]

CN(C)CCN(C)CCO
inactive: Potency [1] | outcome [2] | Potency [3] | Potency [4] | Potency [5] | Potency [8] | outcome [9] | Potency [10] | Potency [17] | Potency [11] | Potency [12] | Potency [13] | outcome [14] | outcome [15] | outcome [16]

Cc1ccnc(N)c1
inactive: Potency [1] | Potency [3] | Potency [4] | Potency [5] | Potency [18] | Potency [6] | Potency [7] | Potency [8] | outcome [9] | Potency [10] | Potency [11] | Potency [12] | Potency [13] | outcome [14] | outcome [15]

CC(=O)OC(C)=O
inactive: Potency [1] | outcome [2] | Potency [3] | Potency [5] | Potency [18] | Potency [6] | Potency [7] | outcome [9] | Potency [17] | Potency [11] | Potency [12] | Potency [13] | outcome [14] | outcome [15]

CC1OCCC1=O (centres undefined)
inactive: Potency [1] | outcome [2] | Potency [3] | Potency [5] | Potency [18] | Potency [7] | outcome [9] | Potency [10] | Potency [17] | Potency [11] | Potency [12] | Potency [13] | outcome [14] | outcome [15] | outcome [16]

O=NN(CCCl)C(=O)NC1CCCCC1
inactive: Potency [1] | Potency [3] | Potency [4] | Potency [5] | Potency [18] | Potency [6] | Potency [7] | Potency [8] | outcome [9] | Potency [10] | Potency [17] | Potency [11] | Potency [12] | Potency [13] | outcome [14] | outcome [15] | outcome [20]

CN(C)C(C)(C)CO
inactive: Potency [1] | outcome [2] | Potency [3] | Potency [5] | Potency [18] | Potency [7] | Potency [8] | outcome [9] | Potency [10] | Potency [17] | Potency [11] | Potency [12] | Potency [13] | outcome [14] | outcome [15] | outcome [16]

Cc1cc(C)c(C(=O)O)c(C)c1
inactive: Potency [1] | Potency [3] | Potency [4] | Potency [5] | Potency [18] | Potency [6] | Potency [7] | Potency [8] | outcome [9] | Potency [10] | Potency [17] | Potency [11] | Potency [12] | Potency [13] | outcome [14] | outcome [15] | outcome [16]
